Records with an inconclusive call do not appear. Activity calls are given as the source filed them. The calls were made as follows: active = hit-call score of the fitted dose curve at least 0.9, where 1 is the maximum; inconclusive = response in the unintended direction; inactive = score below 0.9.

Chain of Nuclear receptor subfamily 1 group I member 3 (Homo sapiens) (Q14994 whole entry, looked up, the tested form may be a part): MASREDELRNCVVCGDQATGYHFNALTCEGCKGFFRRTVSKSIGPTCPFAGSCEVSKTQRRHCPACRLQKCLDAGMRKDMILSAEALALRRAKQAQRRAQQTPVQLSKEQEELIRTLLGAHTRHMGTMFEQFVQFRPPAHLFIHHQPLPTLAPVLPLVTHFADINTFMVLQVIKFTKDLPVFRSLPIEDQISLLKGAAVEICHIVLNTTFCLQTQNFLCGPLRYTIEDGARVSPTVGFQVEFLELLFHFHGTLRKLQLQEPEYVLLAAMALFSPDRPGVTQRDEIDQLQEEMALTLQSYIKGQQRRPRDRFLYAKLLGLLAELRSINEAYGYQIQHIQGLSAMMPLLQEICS

In the experiment the target is Nuclear receptor subfamily 1 group I member 3 (Homo sapiens) (UniProt Q14994). Description: ATG_CAR_TRANS: Attagene TRANS-FACTORIAL HepG2 Assay for human Constitutive Androstane Receptor (CAR) (AID 2282969).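 Also: activators raise reporter mRNA above DMSO so AC50 marks induction.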 Particulars: HepG2 Attagene TRANS-FACTORIAL CAR reporter. Summed up:
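HepG2 cells transiently transfected with GAL4-UAS reporter units; TRANS format reads activity of exogenous chimeric NR-Gal4 protein. After 24 h dosing, reporter mRNA quantified by RT-PCR, 6-FAM labelling and capillary electrophoresis; gain of signal fitted against DMSO.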
In the case of `O=P(O)(O)OCCC(F)(F)C(F)(F)C(F)(F)C(F)(F)C(F)(F)C(F)(F)F`, the result was inactive.

With `[Co]`, the result was inactive.

For `FC(F)(F)C(F)(F)C(F)(F)C(F)(F)C(F)(F)C(F)(F)C(F)(F)Br`, the compound was called inactive.

As for `CCN(Cc1cccc(S(=O)(=O)O)c1)c1ccc(C(=C2C=CC(=[N+](CC)Cc3cccc(S(=O)(=O)O)c3)C=C2)c2ccc(O)cc2S(=O)(=O)[O-])cc1`, the outcome was inactive.

`O=C(O)C(F)(F)C(F)(F)F`: the compound was classed as inactive.

Turning to `C#C[C@]1(O)CC[C@H]2[C@@H]3CCc4cc(OC)ccc4[C@H]3CC[C@@]21C`, the result was inactive.

As for `OCCCC(F)(F)C(F)(F)C(F)(F)F`, the compound was classed as inactive.

On to `O=C(O)C(F)(F)C(F)(F)C(F)(F)C(F)(F)F`, for which the compound was called inactive.

Regarding `O=C(O)C(F)(F)C(F)(F)C(F)(F)C(F)(F)C(F)(F)C(F)(F)C(F)(F)C(F)(F)C(F)(F)C(F)(F)C(F)(F)C(F)(F)C(F)(F)F`, the compound was called inactive.

On to `O=C(O)C=C(C(F)(F)F)C(F)(F)F`, for which the compound was called inactive.

`CC/C=C\CCOC(=O)c1ccccc1`: the call was inactive.

With `CCCCOc1ccc(N)cc1`, the compound was classed as inactive.

As to `CC(C)c1ccccc1N`, the call was inactive.

Regarding `CC/C=C\CCOC(C)=O`, the result was inactive.

In the case of `FC(F)(F)C(F)(F)C(F)(F)C(F)(F)C(F)(F)C(F)(F)CCS`, the compound was classed as inactive.

In the case of `O=C(O)C(F)(F)C(F)(F)C(F)(F)C(F)(F)C(F)(F)C(F)(F)C(F)(F)C(F)(F)C(F)(F)C(F)F`, the compound was called inactive.

`c1ccc(B(c2ccccc2)c2ccccc2)cc1`: the result was inactive.

As for `FC(F)(F)C(F)(F)C(F)(F)N(C(F)(F)C(F)(F)C(F)(F)F)C(F)(F)C(F)(F)C(F)(F)F`, the result was inactive.
